Data published in paper PMC7819943, “Rice protein-binding microarrays: a tool to detect cis-acting elements near promoter regions in rice”.
The full ranking holds about 68,000 sequences; the median of “fluorescence intensity (a.u.)” is about 9,100, and the highest 2% start at about 16,000. This excerpt belongs to a sample that is enriched for the highest values.

These sequences were tested against OsWRKY34 (Oryza sativa, UniProt Q0JBA9 1-250) (assay: protein-binding microarray (RPBM); PBS, 2% BSA, 51.3 ng/ul salmon testes DNA, 50 uM zinc acetate, 200 nM TF, 25 C, 1 h; high values mean tight binding). Details: protein: recombinant; tags: N-terminal polyhistidine and DsRed monomer fusion (pET32a); label: CyDye5-dUTP incorporated in the synthesized complementary strand; 3' TTTTT single-stranded linker to array surface; dsDNA, one strand shown.
Chain of OsWRKY34 (Q0JBA9 entry or part of it): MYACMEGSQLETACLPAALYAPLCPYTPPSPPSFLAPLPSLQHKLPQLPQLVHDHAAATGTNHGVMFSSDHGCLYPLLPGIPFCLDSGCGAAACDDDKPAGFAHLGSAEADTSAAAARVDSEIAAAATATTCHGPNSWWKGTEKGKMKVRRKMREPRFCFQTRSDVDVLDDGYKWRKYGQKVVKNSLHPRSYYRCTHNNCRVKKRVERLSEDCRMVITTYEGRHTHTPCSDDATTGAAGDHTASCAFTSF
Outline: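 Transcription factors, each fused N-terminally to a polyhistidine tag and DsRed, were expressed in E. coli BL21-CodonPlus and purified on Ni–NTA. A custom Agilent array was made double-stranded by primer extension with Cy5-dUTP and blocked with 2% BSA. It was incubated with 200 nM protein in PBS, 2% BSA, salmon testes DNA and 50 µM zinc acetate at 25 °C for 1 h, then washed. The binding signal is per-feature fluorescence intensity (arbitrary units) read on an Axon 4000B scanner.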
With “CACGCTGCACTGCACCGCTTTACGCCATCTCGCCAATTTTCGGAGTCACCTAGTGCAG” the binding signal was 10300 fluorescence intensity (a.u.).
For “CGTCTCTCCCGATCCGTCCCATCAAAAAGCAACACCAATACGGAGTCACCTAGTGCAG”, the binding signal was 8530 fluorescence intensity (a.u.).
In the case of “CCTACACACGAAACCTCCGCGCCTCATCCGGGCTTCGCGACGGAGTCACCTAGTGCAG”, the binding signal is reported as 10600 fluorescence intensity (a.u.).
In the case of “CTTTTTAATCAACGTTTGACCATTCGTCTTATTCAATTTTCGGAGTCACCTAGTGCAG”, the binding signal is reported as 10900 fluorescence intensity (a.u.).
With “CGTCTTAGTTACCCTTCTACTCCTATCGCTCGATCGCCTCCGGAGTCACCTAGTGCAG” the binding signal was 8380 fluorescence intensity (a.u.).
In the case of “GCTTCAAACTCGAGCTTCTACCAGTACCAGCTACCAGGTGCGGAGTCACCTAGTGCAG”, the binding signal is reported as 8190 fluorescence intensity (a.u.).
For “TATTTTTGACCAGAGGGAGGGTTTTTTTTTTTTTGAGAGACGGAGTCACCTAGTGCAG”, the binding signal was 10300 fluorescence intensity (a.u.).
“AAACAGACCCTTAATATGCTATATTTGTCTCCAATAAAACCGGAGTCACCTAGTGCAG” was tested, and the binding signal was 8480 fluorescence intensity (a.u.).
With “GATGGTGTGTGTGTGTGGCTGTGTGCACCTAAGAATTTCTCGGAGTCACCTAGTGCAG” the binding signal was 10400 fluorescence intensity (a.u.).
With “AACCATAAAACATGTGATTCTTTTTTTTAACCAAAACTTACGGAGTCACCTAGTGCAG” the binding signal was 8130 fluorescence intensity (a.u.).
In the case of “CTCACAGTAAGCTTGTCCAACAGATCCATTCCTAACCTACCGGAGTCACCTAGTGCAG”, the binding signal is reported as 8140 ± 110 fluorescence intensity (a.u.).
“TCTGGGTATCCTCTGTTATGTCATCTTCACCTCCATTTGGCGGAGTCACCTAGTGCAG” was tested, and the binding signal was 8690 fluorescence intensity (a.u.).
In the case of “ACAGTTTTCTCCATCTTGGCCATTCGTGTGCTATATCCATCGGAGTCACCTAGTGCAG”, the binding signal is reported as 16500 fluorescence intensity (a.u.).
With “CGGCCCAGGTGGGAGAGGAGGGGAGGGGAGGGGAGGGATGCGGAGTCACCTAGTGCAG” the binding signal was 19800 fluorescence intensity (a.u.).
“ACTTAGGAGAGATTGCCTGAGTGCCATCTTTTTTGTATCTCGGAGTCACCTAGTGCAG” was tested, and the binding signal was 8960 fluorescence intensity (a.u.).
In the case of “TTCTCCACGGCAAACCACCACCGGCGTCACCAGCCCACCACGGAGTCACCTAGTGCAG”, the binding signal is reported as 8110 fluorescence intensity (a.u.).
In the case of “TCTTCGTATAAAAAGTATGACGCCGTTGACTTTTCATATACGGAGTCACCTAGTGCAG”, the binding signal is reported as 14500 fluorescence intensity (a.u.).
“GGCTCGGGGCGGCGGAATCATGGGCGATTGGGGCGGCAACCGGAGTCACCTAGTGCAG” was tested, and the binding signal was 22500 fluorescence intensity (a.u.).
With “CACCATTGACTTTTTAGCATATGTTTGACCGTTCGTCTTACGGAGTCACCTAGTGCAG” the binding signal was 18200 fluorescence intensity (a.u.).
“CTCACTTGCATCTTTCCAATATCTTAGTCATTCATTAATACGGAGTCACCTAGTGCAG” was tested, and the binding signal was 8520 fluorescence intensity (a.u.).
“TTGGGTTGGGTCTTGGGTTTGGTGGTTTGAATTTGGTGTGCGGAGTCACCTAGTGCAG” was tested, and the binding signal was 13100 fluorescence intensity (a.u.).
For “AGACATTTTTCTTTCTCGTGGATATTTACGCCTTTCTTGACGGAGTCACCTAGTGCAG”, the binding signal was 8790 fluorescence intensity (a.u.).
In the case of “TGAATGCACCATGTCTTTTGCTCCGTCCGTCATAAAAAAACGGAGTCACCTAGTGCAG”, the binding signal is reported as 8950 fluorescence intensity (a.u.).
For “TTTCATTGTTTCCGCAGACACGCTTTTCAAACTACTAAACCGGAGTCACCTAGTGCAG”, the binding signal was 8080 fluorescence intensity (a.u.).
“TCTCTCTCTCGTGCGTCACCTCCTCGCGTGCTCAGCGCCGCGGAGTCACCTAGTGCAG” was tested, and the binding signal was 8780 fluorescence intensity (a.u.).
For “TGCATTTCAATTCAAATTTAAGTTGATTCGTTGACTTGTTCGGAGTCACCTAGTGCAG”, the binding signal was 10100 fluorescence intensity (a.u.).
For “CATCCGTATTTTAATGTATGACACCGTTGACTTTTCGACTCGGAGTCACCTAGTGCAG”, the binding signal was 19100 fluorescence intensity (a.u.).
“CCACTGCATACCAACACCAACCACTGTACTAGCACTACTACGGAGTCACCTAGTGCAG” was tested, and the binding signal was 8980 fluorescence intensity (a.u.).
“CTGACCACCAACAGGGTCACTGTCGCGTTTGCTCGATACTCGGAGTCACCTAGTGCAG” was tested, and the binding signal was 9920 fluorescence intensity (a.u.).
For “TGCAAAGTAGTAGTTGGGGATTTAATAGTGGCTTACAATACGGAGTCACCTAGTGCAG”, the binding signal was 8620 fluorescence intensity (a.u.).
“CCACCGCCCGCCGTCGTCTCTCTCTCTCTCTCTCTCTCTTCGGAGTCACCTAGTGCAG” was tested, and the binding signal was 9970 fluorescence intensity (a.u.).
“TTTTTTTGTGTTTTGCAATTTTATGTTTTGCACTTATTTTCGGAGTCACCTAGTGCAG” was tested, and the binding signal was 8070 fluorescence intensity (a.u.).
With “TCTCTTTTCTTTTCTTTCTTTTTATTTTGTTGTTCCTTTACGGAGTCACCTAGTGCAG” the binding signal was 12600 fluorescence intensity (a.u.).
For “AGGCGGCGGGGTGGCGGTGGTGGTGGTGGTGGTGGTGATGCGGAGTCACCTAGTGCAG”, the binding signal was 19000 fluorescence intensity (a.u.).
With “CGTTCTCTCTCTCCTAGAACCACAGTTCAACCACTGTTTCCGGAGTCACCTAGTGCAG” the binding signal was 8580 fluorescence intensity (a.u.).
With “GCGCCCTCCGACTCCGACGGCTTCTTGTTCTCGTTGACGCCGGAGTCACCTAGTGCAG” the binding signal was 8950 fluorescence intensity (a.u.).
“GAACACGATGACATCGGATCGGGTCGGTTTCTCTCTTGCTCGGAGTCACCTAGTGCAG” was tested, and the binding signal was 9010 fluorescence intensity (a.u.).
“CGAGAGAGAGAGGGGAGGGTTTTGGGTTGTGCTTAGGTTTCGGAGTCACCTAGTGCAG” was tested, and the binding signal was 13100 fluorescence intensity (a.u.).
For “ACAGCCGCGTCGCCGCTTGTCCGCCTGCGCTCGTTCTCGCCGGAGTCACCTAGTGCAG”, the binding signal was 9640 fluorescence intensity (a.u.).
In the case of “TCCTCCTGTCTCTGCCTCTGCTCGGCTAGTCTAGTGTACTCGGAGTCACCTAGTGCAG”, the binding signal is reported as 8810 fluorescence intensity (a.u.).
In the case of “TTTGTGTATTATTTGTATTGTGTTTGTGAATTCAATAAATCGGAGTCACCTAGTGCAG”, the binding signal is reported as 8800 fluorescence intensity (a.u.).
In the case of “GCGCTGTGGTCCCGGCGCCGGCAGTGGTTGCTTCTGCGCGCGGAGTCACCTAGTGCAG”, the binding signal is reported as 8560 fluorescence intensity (a.u.).
“TGTTTGACGCCGTTGACTTTTTAACACATGTTTGACCGTTCGGAGTCACCTAGTGCAG” was tested, and the binding signal was 41700 fluorescence intensity (a.u.).
With “CGCCGTTGACTTTTTGTTTAACGTTTGACCATTTGTCTTACGGAGTCACCTAGTGCAG” the binding signal was 24400 fluorescence intensity (a.u.).
